# nsP2pro primary = blocks chikungunya virus nsP2 protease peptide cleavage; FRET peptide cleavage, nsP2pro, fluorescence 1 h; Potency, µM (titrated, usually from 24.9 µM), inactives show top-dose activity change, negative = inhibition, usual class: inhibitors; 1.1% of 31,000 active; AID 1964107; note: nearly all actives have a fitted effect of over 60% in size
#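 Enzyme 150 nM, substrate 2.5 uM (both final); Tris-HCl 10 mM pH 8.0 + 0.01% Tween 20; cpd up to 25 uM, 7 pts; 15 min preinc., 1 h RT; fluorescence ex 525/em 598.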
# CHIKV nsP2 cell = inhibits CHIKV nsP2 protease in cells | 10% of 450 active | Potency, µM (titrated, usually from 51.1 µM), for the others: top-dose activity change, negative = inhibition, most hits filed as inhibitors | cell-based CHIKV nsP2 protease reporter assay | shares compounds with nsP2pro primary; note: nearly all actives have a fitted effect of over 70% in size
# CHIKV NSP2 FL = selectivity test for CHIKV nsP2 protease inhibitors: full-length NSP2; shares compounds with nsP2pro primary; Full-length CHIKV NSP2 protease enzymatic counterscreen; Potency, µM (top dose mostly 50.7 µM), for the others: at the highest dose activity change, negative = inhibition, actives largely listed as inhibitors; 39% of 410 active; AID 1964101; note: nearly all actives have a fitted effect of over 65% in size
# Furin counterscr = selectivity counter-screen for CHIKV nsP2 protease inhibitors: human furin | Potency, µM (series often up to 50.6 µM), for the others: at the top dose activity change, negative = inhibition, most hits filed as inhibitors | AID 1964102 | Recombinant human furin enzymatic counterscreen, fluorogenic substrate | shares compounds with nsP2pro primary | 6% of 410 active
# nsP2 NS23 pep = blocks CHIKV nsP2 protease cleavage of endogenous NS2/3 peptide; shares compounds with nsP2pro primary; Purified CHIKV nsP2 protease, endogenous NS2/3 peptide cleavage; Potency, µM (highest dose often 51 µM), for the others: top-dose activity change, negative = inhibition, most hits filed as inhibitors; 34% of 410 active; AID 1964103; note: nearly all actives have a fitted effect of over 55% in size
# Papain counter = papain protease inhibition, counterscreen for nsP2pro inhibitors. purified papain protease activity, enzymatic inhibition. 5% of 410 active. Potency, µM (series often up to 51 µM), inactives show top-dose activity change, negative = inhibition, most hits filed as inhibitors. shares compounds with nsP2pro primary. AID 1964104
# nsP2pro confirm = confirmation of CHIKV nsP2 protease inhibitors. shares compounds with nsP2pro primary. CHIKV nsP2 protease enzymatic activity, qHTS. Potency, µM (doses to about 25.5 µM), inactives show at the highest dose activity change, negative = inhibition, most hits filed as inhibitors. 43% of 410 active. AID 1964105; note: nearly all actives have a fitted effect of over 75% in size
# HCV NS3 4A cs = HCV NS3/4A protease inhibition, counterscreen; 20% of 410 active; HCV NS3/4A protease biochemical counterscreen; shares compounds with nsP2pro primary; Potency, µM (top dose mostly 50.9 µM), actives largely listed as inhibitors; note: nearly all actives have a fitted effect of over 55% in size
# The depositor's hits bear a star; i = inactive; ? = inconclusive; ! = repeats disagree; [ ] = dose if it differs, or a comment. This excerpt belongs to a sample that is enriched for hits. Calls come from the whole dose curve. % is set by controls: 0 for no effect and ±100 for the full control effect; potency is the fitted concentration of half-maximal effect.
SMILES,nsP2pro primary,others
COC(=O)N[C@H](C(=O)N1CCC[C@H]1c1ncc(-c2ccc(-c3ccc(-c4cnc([C@@H]5CCCN5C(=O)[C@@H](NC(=O)OC)C(C)C)[nH]4)cc3)cc2)[nH]1)C(C)C,?,CHIKV nsP2 cell=-10.8%;CHIKV NSP2 FL=?;Furin counterscr=-8.2%;nsP2 NS23 pep=-18.8%;Papain counter=i;nsP2pro confirm=?;HCV NS3 4A cs=i
CC(=O)Nc1nc(C)c(S(=O)(=O)Nc2ccc(C(O)(C(F)(F)F)C(F)(F)F)cc2)s1,-20.6%,
Cc1[nH]c(=O)[nH]c(=O)c1CC(=O)N[C@@H]1COCC[C@@H]1OCc1ccccc1,i,
Cc1ccc(S(=O)(=O)Nc2cnccc2C(=O)Nc2nc(-c3ccc(Cl)c(Cl)c3)cs2)cc1,i,
NC(=O)NCCCC(NC(=O)Cc1ccccc1)C(=O)O (stereo unspecified),-4.4%,
CSCC[C@H](NC(=O)[C@H](CO)NC(=O)[C@H](CCC(=O)O)NC(C)=O)C(=O)N[C@H](C=O)CC(=O)O,5.9%[5.1 µM],
CCOc1ccc(NC(=O)CN2CCN(S(=O)(=O)c3ccc(OC)cc3)CC2)cc1,-29.1%,
O[C@@H]1CO[C@H]2[C@@H]1OC[C@@H]2n1nnnc1Sc1ncccn1,-12.8%[39.2 µM],
O=C(O[C@H]1C[N+]2(CCCOc3ccccc3)CCC1CC2)C(O)(c1cccs1)c1cccs1,2.4%,
Cc1c(C(=O)Nc2ccc(N3C[C@@H](C)O[C@@H](C)C3)nc2)cccc1-c1ccc(OC(F)(F)F)cc1,?,CHIKV nsP2 cell=-13.1%;CHIKV NSP2 FL=8.1%;Furin counterscr=-8.5%;nsP2 NS23 pep=10.2%;Papain counter=-9.7%;nsP2pro confirm=-3.8%;HCV NS3 4A cs=i
CCN1CCC(N2CCCC(N3CCN(c4cccc(Cl)c4)CC3)C2)CC1 (stereo unspecified),i,
Cc1cc(C)nc(NC(=S)N2CCN(c3cccc(OC(F)(F)F)c3)CC2)c1,-7.1%,
O=C(c1ccc(-c2ccco2)cc1)N1CCOC(c2ccccc2)C1 (stereo unspecified),7.94µM*,CHIKV nsP2 cell=?;CHIKV NSP2 FL=10.3µM*;Furin counterscr=-3.0%;nsP2 NS23 pep=?;Papain counter=-12.8%;nsP2pro confirm=8.96µM*;HCV NS3 4A cs=i
COc1ccc2c(c1O[C@H]1CCNC1)CCC2,-5.1%,
O=C(N1CCOCC1)N1CCN(c2ccc(Cl)cc2)CC1,-1.1%,
C#CCOc1cccc(-c2nnc3n2N=C(c2ccc(OC)c(OCC(C)=O)c2)CS3)c1,i,
Cc1cc(C(=O)N[C@@H]2CCC[C@@H](C(=O)NC3CC3)CC(=O)N(C)C2)nn1C,i,
CC1=CCC(O)C2(C)CCC3C(C)C(=O)OC3C12 (stereo unspecified),-1.5%,
COC(=O)[C@H](O)[C@H]1C(C)(C)[C@H](OC(=O)C(C)C)[C@@]2(O)C(=O)[C@]1(C)C1CC[C@]3(C)C(CC(=O)O[C@H]3c3ccoc3)[C@]13O[C@@H]32 (stereo partly specified),?,CHIKV nsP2 cell=0.9%[17.6 µM];CHIKV NSP2 FL=?;Furin counterscr=4.4%[17.3 µM];nsP2 NS23 pep=-1.3%[17.2 µM];Papain counter=-4.8%[17.2 µM];nsP2pro confirm=?;HCV NS3 4A cs=i
Clc1ncoc1-c1c[nH]c2ccccc12,?,CHIKV nsP2 cell=-13.3%;CHIKV NSP2 FL=-18.5%;Furin counterscr=-1.9%;nsP2 NS23 pep=-26.1%;Papain counter=-13.1%;nsP2pro confirm=-22.3%;HCV NS3 4A cs=i
CCN1CC2(CCN(C(=O)c3cnc4c(O)cccn4c3=O)CC2)OC1=O,-10.5%,
CC(=O)c1ccc(NC(=O)c2cnn3c(C)cc(C)nc23)cc1,3.2%,
Cc1nn(-c2ccc(F)cc2)c(-n2cccc2)c1C(=O)N1CCCCC1C (stereo unspecified),-28.7%,
Cc1ccc(C(=O)N2CCC(Cc3noc(C4CCOCC4)n3)C2)s1 (stereo unspecified),-0.9%,
COC(=O)[C@@]1(O)C=CC[C@@H]2[C@@]3(C)C[C@@H](c4ccoc4)OC(=O)[C@H]3CC[C@]21C,2.72µM*,CHIKV nsP2 cell=5.1%[33.5 µM];CHIKV NSP2 FL=-23.4%[33.5 µM];Furin counterscr=1.8%[33.5 µM];nsP2 NS23 pep=3.8%[33.5 µM];Papain counter=0.9%[33.5 µM];nsP2pro confirm=?;HCV NS3 4A cs=i
CCC(C)(C)C(=O)N1CCC2(CC1)N(C)C(=O)CS2(=O)=O,1.6%,

# From PubChem
